HCV inh: inhibitors of hepatitis C virus infection | Potency, µM (top dose mostly 41.8 µM), for the others: at the top dose activity change, negative = inhibition, hits mostly inhibitors | 3.4% of 340,000 active | AID 651820 | Huh7.5.1 HCVcc-Cre infection, luciferase reporter, 44 h; active means well fitted inhibition curve with a large enough effect; inconclusive means small, poorly fitted or top-dose-only effect, or another doubt; inactive means no such curve, though single readings can be large or run the other way; further: potency means the concentration at half of the fitted maximal effect
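Antiviral activity was scored by luciferase reporter output from cells infected with HCVcc-Cre (~0.5 moi) in presence of compound, 44 h infection period, cells seeded 1,000/well 4 h prior.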
Lassa entry inh: blocks Lassa virus binding to or entry into cells | Lassa virus pseudotype entry inhibition, cell reporter | Potency, µM (series often up to 37.9 µM), for inactives: at the top dose activity change, negative = inhibition, most hits filed as inhibitors | 1.2% of 300,000 active | AID 540256; calls by dose curve; tested in HEK293 cells; further: potency means the concentration at half of the fitted maximal effect; nearly all actives have a fitted effect of over 50% in size
VACV mCherry inh: inhibitors of vaccinia virus infection (mCherry reporter signal) | Vaccinia virus mCherry reporter infection, fluorescence | 0.63% of 310,000 active | AID 720579 | Potency, µM (top dose mostly 36.5 µM), inactives show at the highest dose activity change, negative = inhibition, actives largely listed as inhibitors; calls by dose curve; tested in A549 cells; further: potency means the concentration at half of the fitted maximal effect; nearly all actives have a fitted effect of over 35% in size
HCMV inh: human cytomegalovirus inhibition; HFF cells, HCMV-luciferase reporter, 72 h; active compounds read low; activity change, negative = inhibition, % at 57.5 µM; 4.5% of 410,000 active; AID 1259415; in the data active means activity change below about -60%; inconclusive means no clear call, values can overlap the other calls; inactive means above about -39%
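Cell-based, HFFs, 1000 cells/well, 16 h 37C; cpds in DMSO + HCMV-luc, MOI 1 PFU/cell; 72 h 37C; OneGlo luminescence after 5 min RT; norm. to buffer vs Salinomycin 10uM.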
VACV Venus inh: vaccinia inhibition (Venus reporter) | Vaccinia virus Venus reporter expression, fluorescence | Potency, µM (top dose mostly 36.5 µM), without a hit: top-dose activity change, negative = inhibition, actives largely listed as inhibitors | 0.46% of 330,000 active; calls by dose curve; tested in A549 cells; further: potency means the concentration at half of the fitted maximal effect; nearly all actives have a fitted effect of over 30% in size
Marburg entry inh: inhibitors of Marburg virus binding or cell entry | Potency, µM (highest dose often 37.8 µM), for the others: at the top dose activity change, negative = inhibition, most hits filed as inhibitors | Marburg virus pseudotyped entry inhibition, cell reporter | 1.8% of 300,000 active; calls by dose curve; tested in HEK293 cells; further: potency means the concentration at half of the fitted maximal effect
The depositor's hits bear a star; i = inactive; ? = inconclusive; . = not tested or not shown; ! = repeats disagree; [ ] = dose if it differs, or a comment. Sampled rows, rich in hits. Any-hit rate of the full collection: about 7.8%. On the % scale 0 is the no-effect control and ±100 the full control effect.

SMILES | HCV inh | Lassa entry inh | VACV mCherry inh | HCMV inh | VACV Venus inh | Marburg entry inh
CCCn1c(=O)[nH]c(=O)c2c1nc(-c1ccc(OC)c(Br)c1)n2CCOC | 8% | 7.9µM* | -7% | -8 | 1% | 2%[46.1 µM]
CCOc1ccc(OCC)c(NS(=O)(=O)c2c(C)[nH]c(=O)[nH]c2=O)c1 | . | -4%[46.1 µM] | -8% | 0 | -8% | .
Cc1ccc(N(CC(=O)Nc2cc(Cl)ccc2Oc2ccccc2)S(C)(=O)=O)cc1C | ? | ? | . | -9 | ? | ?
Cc1ncc(-c2ccc(F)cc2)c(C2CCCN(Cc3cccc(O)c3)C2)n1 (stereo not drawn) | . | . | i | . | -14% | .
COc1ccccc1NC(=O)Nc1ccc(-n2ccc(C(F)(F)F)n2)cc1 | 5.6µM* | ? | i | -8 | -28% | ?
Cc1ccc(C)c(CNC(=O)c2ccc3c(c2)nc2n3CCCCC2)c1 | . | 7.9µM* | -5% | -23 | 0% | .
Nc1ccc(C(=O)N2CCCC2)cc1 | -6% | -1% | . | 16 | . | -16%
COc1ccc(CC(=O)Nc2nc(C)cs2)cc1OC | ? | -1% | ? | -70* | ? | ?
COc1ccccc1NC(=O)Nc1ccc(NC(=O)c2ccccc2O)cc1 | 13µM* | . | . | -28 | . | .
C=CCOC(=O)N[C@H](c1cccc(OC)c1)[C@H](C)C=CCC(=O)OC | . | ? | . | . | . | 15%[14.2 µM]
Cc1ccc(NC(=O)CSc2nc3ccccc3nc2N2CCOCC2)c(C)c1 | ? | . | i | -71* | -5% | .
Cc1ccc(C(=O)Nc2nnc(SCc3cc(=O)n4ccc(C)cc4n3)s2)cc1 | . | 0%[46.1 µM] | i | 28 | -18% | .
O=C(c1ccc(CSc2nc3ccncc3n2Cc2cccc(F)c2)cc1)N1CCCCCC1 | . | -19%[46.1 µM] | -23% | ? | -27% | -1%[46.1 µM]
CC(Sc1nnc(-c2ccccc2)c(-c2ccccc2)n1)C(=O)N1CCc2ccccc21 (stereo not drawn) | ? | ? | 0% | -31 | -4% | 11µM*
Cn1cc(CN2CCCC(C(=O)c3cc(F)ccc3F)C2)c2ccccc21 (stereo not drawn) | -19% | ? | -20% | -30 | -21% | 10µM*
CC(=O)OCn1ncc(N2CCOCC2)c(Br)c1=O | 23% | -16%[46.1 µM] | i | ? | -11% | -15%[46.1 µM]
COc1cc([C@@H]2c3cc4c(cc3C(O[C@@H]3O[C@@H]5COC(c6cccs6)O[C@H]5[C@H](O)[C@H]3O)C3COC(=O)[C@@H]32)OCO4)cc(OC)c1O (stereo partly drawn) | . | . | 2µM* | . | ? | .
C=CCC[C@H](Cc1ccc(F)cc1)C(=O)OC[C@@H](C)NC(=O)[C@H](CC=C)CC(=O)NCCO | ? | . | -10% | -5 | -18% | .
Cc1occc1-c1nnc(SC(C)C(=O)Nc2ccccc2F)o1 (stereo not drawn) | -11% | 11µM* | -2% | 48 | -12% | ?
CN(Cc1ccccc1)C(NC(=O)c1ccccc1)C(Cl)(Cl)Cl (stereo not drawn) | ? | 21µM* | . | -30 | . | -28%
O=C(CSc1nc2ccccc2nc1N1CCCC1)Nc1ccc(F)cc1 | ? | . | i | -65* | -10% | .
Cc1nc(Nc2ccccc2)sc1C(=O)c1ccccc1 | -11% | ? | -22% | 50 | -5% | 9%[46.1 µM]
CNC(=O)OCc1nc(SSC(C)(C)C)n(C)c1COC(=O)NC | ? | ? | -24% | -76* | ? | ?
O=C(Nc1cccc(-c2nc3ncccc3o2)c1)c1sc2ccccc2c1Cl | ? | ? | . | 6 | . | ?
CC(C)CCNC(=O)c1ccc2c(c1)nc1n2CCCCC1 | . | ? | -16% | -7 | -8% | .
SMILES | HCV inh | Lassa entry inh | VACV mCherry inh | HCMV inh | VACV Venus inh | Marburg entry inh
Cc1oc(-c2ccccc2NS(C)(=O)=O)nc1CN(C)Cc1ccc(Cl)cc1 | . | . | -9% | . | -1% | .
C[N+]1(C)CC2=Cc3ccccc3CC2C1 (stereo not drawn) | 4% | 6%[46.1 µM] | -1% | ? | -21% | 6%[46.1 µM]
CN1CC2(Cc3c1ccc1ccccc31)C(=O)OC(C)(C)OC2=O | -1% | ? | 4µM* | 58 | 6.3µM* | ?
COc1ccccc1/C=C/c1nc(C#N)c(NC2CCCCC2)o1 | . | ? | -6% | -17 | -9% | ?
Cc1cccc(C)c1NC(=O)c1cc(S(=O)(=O)N2CCc3ccccc32)cn1C | -14% | . | i | 25 | -22% | .
c1ccc2nccnc2c1 | . | . | 11µM* | . | 3.5µM* | .
COc1cccc(OCc2cc(C3Nc4ccccc4C(=O)N3Cc3ccco3)ccc2OC)c1 (stereo not drawn) | ? | 8.9µM* | -20% | -21 | 0% | ?
COc1ccc(N(CC(=O)NCCSc2ccccn2)S(=O)(=O)c2ccccc2)cc1OC | 7% | . | 4% | 124 | 2% | -3%[46.1 µM]
COc1cccc(CNC(=O)Cn2c(=O)ccc3cc(S(=O)(=O)N4CCCC4)ccc32)c1 | . | 23%[46.1 µM] | 10% | 13 | 4% | .
COc1ccc(C(C(=O)NC2CCCC2)N(C(=O)c2snc(-c3ccc(F)cc3)c2N)c2ccccc2)cc1 (stereo not drawn) | 6% | 8% | . | 7 | . | 11%
O=C(CN1C(=O)COc2ccccc21)NCCN1CCC(Cc2ccccc2)CC1 | 22µM* | -13% | -11% | -28 | -20% | -24%
Cc1nc(N2CCN(C(=O)COc3ccccc3)CC2)c2c(C)c(C)sc2n1 | 13µM* | ? | ? | -23 | ? | ?
Cc1ccc(C2NC(=S)NC3=C2C(=O)CCC3)cc1 (stereo not drawn) | 13% | -11% | i | 100 | -11% | 18%[46.1 µM]
C=C(C)CCCN1C=C(C(C)=O)C(c2ccccc2)NC1=O (stereo not drawn) | . | . | . | . | . | 2%[14.2 µM]
C=CCOc1ccccc1OCC(O)CNC(C)C (stereo not drawn) | 1µM* | . | -16% | -22 | -15% | .
c1ccc(Nc2ccc3ccccc3c2)cc1 | -20% | . | 2% | ? | -9% | .
CC(=O)Nc1ccc(NS(=O)(=O)c2cc([N+](=O)[O-])ccc2C)cc1 | -3% | -1% | -13% | -71* | -8% | 8%[46.1 µM]
Cc1ccc(Cl)c(OCC(=O)Nc2ccccc2C(=O)NC2CC2)c1 | -10% | . | . | -100* | . | .
NCCc1ccc(OCc2ccccc2)c(OCc2ccccc2)c1 | 7.9µM* | ? | 18µM* | -94* | ? | ?
O=C(CN1CCSC1=NCc1ccccc1)c1ccc(Cl)cc1 | 13µM* | 15% | -26% | -4 | -15% | -24%

Screening data (PubChem BioAssay)
